Screens as filed in PubChem.
Shown are actives, neighbours in structure and some others; about 11% of the full set was active somewhere.
Tau fibril ThT: inhibitors of human tau fibril formation, thioflavin T binding; 270,000 tested, 2.1% active; AID 1460; P10636; Potency, µM (doses to about 57.4 µM), for inactives: at the top dose activity, negative = inhibition, actives largely listed as inhibitors; recombinant tau K18 P301L, heparin-induced fibrillization, ThT fluorescence; also: potency is read from the fitted curve at half-maximal effect; nearly all actives have a fitted effect of over 55% in size
Target sequence (P10636 561-689 P618L limits assumed): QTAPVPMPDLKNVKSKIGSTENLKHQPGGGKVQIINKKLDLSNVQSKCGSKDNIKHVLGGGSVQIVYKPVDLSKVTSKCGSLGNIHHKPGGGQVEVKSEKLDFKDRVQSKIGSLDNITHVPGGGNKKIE
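K18 P301L tau (15 uM + 0.24 uM Alexa 594-tagged), heparin 20 uM, NaOAc pH 7, 6 h 37 C; ThT 30 uM, 1 h RT, ex 450/em 510 nm.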
Sfp PPTase inh: inhibitors of Bacillus subtilis Sfp phosphopantetheinyl transferase | Q9F4F7 | Biochemical Sfp PPTase activity, qHTS | Potency, µM, for inactives: largest response in the series, negative = inhibition, most hits filed as inhibitors | 310,000 tested, 3.5% active | AID 1490;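 also: the enzyme is Sfp with the accession as filed and its product quenches rhodamine fluorescence; potency is read from the fitted curve at half-maximal effect; 0% = enzyme reaction without inhibitor and -100% = no enzyme wells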
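Fluorescence-quenching assay: 15 nM Sfp-PPTase preincubated 15 min at room temperature with compound, then 5 uM rhodamine-CoA and 12.5 uM BHQ-2-labelled YbbR peptide added. Fluorescence (ex 525/em 598 nm) read at start and after 30 min; difference gives rate.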
G9a inh: inhibitors of human histone lysine methyltransferase G9a | Q96KQ7 | Potency, µM (series often up to 102 µM), without a hit: at the top dose activity, negative = inhibition, most hits filed as inhibitors | 350,000 tested, 8.8% active | G9a H3K9 monomethylation, AlphaScreen, 2 h | AID 504332; also: potency is read from the fitted curve at half-maximal effect; nearly all actives have a fitted effect of over 75% in size
Target sequence (Q96KQ7 913-1193 limits assumed): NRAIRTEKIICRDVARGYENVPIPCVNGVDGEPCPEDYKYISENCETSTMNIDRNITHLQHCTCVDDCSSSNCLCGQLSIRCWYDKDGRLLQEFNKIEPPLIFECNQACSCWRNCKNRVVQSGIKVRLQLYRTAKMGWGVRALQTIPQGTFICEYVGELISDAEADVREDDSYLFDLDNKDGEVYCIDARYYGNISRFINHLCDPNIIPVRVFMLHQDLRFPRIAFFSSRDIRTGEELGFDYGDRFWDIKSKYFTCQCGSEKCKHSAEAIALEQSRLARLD
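Quantitative HTS format: methyltransferase activity on a biotin-tagged H3K9 peptide is measured by AlphaScreen, using a rabbit anti-monomethyl-H3K9 antibody with streptavidin donor and anti-IgG acceptor beads. Final levels are 20 nM enzyme, 500 nM peptide, 20 uM SAM; 2 h RT.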
FBPA coupling cs: coupling enzyme interference in Giardia aldolase counter-screen; coupling enzyme system counterscreen, AmpLite Red fluorescence; activity change, negative = inhibition, % at 58.2 µM, hits read low; 290,000 tested, 0.67% active; in the data active = activity change below about -30%
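Coupling enzymes only (glyceraldehyde-3-phosphate) + compound, at 57.5 uM final, 10 min RT; add substrate/coupling/AmpLite Red mix, 20 min RT; fluorescence ex 525/em 598 nm. Actives flag coupling-system interference.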
Tau fluor cs: counter-screen for tau fibril formation inhibitors; tau K18 P301L Alexa594 fluorescence, heparin fibrillization; Potency, µM (top dose mostly 57.7 µM), for the others: at the highest dose activity change, negative = decrease; 280,000 tested, 0.93% active; AID 1463; also: potency is read from the fitted curve at half-maximal effect; nearly all actives have a fitted effect of over 55% in size
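Human tau K18 P301L (15 uM unlabeled, 0.24 uM Alexa 594-labeled) in 100 mM sodium acetate pH 7 with 20 uM heparin, 6 hr at 37 C. ThT 30 uM added, 1 hr ambient; Alexa 594 FP and total fluorescence read at 555/632 nm.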
Tau fibril FP: inhibitors of human tau fibril formation; P10636; K18 P301L tau heparin fibrillization, Alexa594 FP, 6 h; 280,000 tested, 0.39% active; Potency, µM (series often up to 57.7 µM), inactives show at the top dose activity, negative = inhibition, usual class: inhibitors; also: potency is read from the fitted curve at half-maximal effect; nearly all actives have a fitted effect of over 55% in size
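K18 P301L tau (15 uM unlabeled/0.24 uM Alexa 594-labeled, final) + compound + heparin 20 uM final; 100 mM NaOAc pH 7; 6 hr 37 C; ThT 30 uM final added, 1 hr RT; FP ex 555/em 632 nm.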
Numbers without * were called inactive; ? = inconclusive; nt = no result given; [ ] = another dose, or the depositor's remark. Unless noted, calls follow the shape of the dose curve; as a rule, active = well fitted curve in the direction sought with a large enough effect; inconclusive = small, poorly fitted or top-dose-only effect, or another doubt; inactive = no such curve, though single readings can be large; an effect the other way counts as inactive or inconclusive. Unless noted, % is scaled to controls: 0 for no effect and ±100 for the full control effect.

SMILES	Tau fibril ThT	Sfp PPTase inh	G9a inh	FBPA coupling cs	Tau fluor cs	Tau fibril FP
Cc1cccc(-c2noc(C(C)NC(=O)c3ccco3)n2)c1 (centres undefined)	nt	-11%	23%	-4	nt	nt
CN(C)S(=O)(=O)c1cccc(NC(=S)N/N=C/c2ccco2)c1	-12%	16%	-25%	2	-18%	0%
O=C(c1ccco1)N1CCN(C(=O)c2cnn(-c3ccc(Cl)cc3)c2C2CCNCC2)CC1	nt	1%	71µM*	1	nt	nt
Cc1nc(C)c(C(=O)NCc2ccccc2Cl)o1	-2%	89µM*	?	-24	-3%	0%
COc1ccc(OC)c(C2NC(=O)NC(C)=C2C(=O)Nc2ccc(F)cc2)c1 (centres undefined)	-2%	nt	?	nt	-5%	-6%
CCCC(=O)NCCc1nc2ccccc2n1Cc1c(F)cccc1Cl	-15%	nt	6%[59 µM]	nt	-18%	-3%
COc1ccc(N=C2O/C(=C/c3sc(=S)n(CC4CCCO4)c3O)N=C2C#N)cc1 (centres undefined)	10µM*	2.8µM*	11µM*	-8	13µM*[quencher]	-12%
CCC(C)OC(=O)/C(C#N)=C\c1ccc(-c2ccccc2Cl)o1 (centres undefined)	?	nt	-14%[59 µM]	nt	-8%	-3%
CCn1c(-c2c(Cl)c(C)nn2C)n[nH]c1=S	0%	-13%	11µM*	3	7%	-2%
COc1ccccc1CNc1ncncc1-c1ccccc1C	-21%	0%	nt	4	-18%	1%
Cc1ccc(N(CCC#N)C(=O)COC(=O)C2CCN(S(=O)(=O)c3ccc(C)c(C)c3)CC2)cc1	nt	nt	45µM*	nt	nt	nt
CCc1ccc(S(=O)(=O)c2c(C(=O)c3ccc(C)c(C)c3)cnc3ccccc23)cc1	-12%	nt	?	nt	-14%	-13%
Nc1ccc2nc(SCC(=O)c3ccccc3)sc2c1	nt	0%	45µM*	-3	nt	nt
CCN(CC)S(=O)(=O)c1ccc(S(=O)(=O)N2CCCC(C(=O)NC3CC3)C2)cc1 (centres undefined)	nt	11%	22%	2	nt	nt
Cc1ccc2nc3c(cc(C(=O)NCC4CCCO4)c(=N)n3CCCOC(C)C)c(=O)n2c1 (centres undefined)	-1%	16%	56µM*	-19	-12%	-7%
COc1ccc(-c2cc(C(=O)OC(C)C(=O)c3ccccc3)c3cccc(Cl)c3n2)cc1 (centres undefined)	9%	nt	8%[59 µM]	nt	-15%	?
O=C(Nc1cc(Cl)cc(Cl)c1)c1ccc(F)c(S(=O)(=O)NCc2ccccc2Cl)c1	4%	nt	3%[59 µM]	nt	?	8.9µM*
Cc1ccc(C)c(Cn2c(O)c(N=NC(=S)Nc3ccccc3F)c3ccccc32)c1	?	-17%	?	0	?	-7%
CCOC(=O)c1nc(C)n(-c2cc(OC)c(Cl)cc2Cl)n1	6%	14%	4%	3	4%	4%
Cc1ccc(CNC(=O)c2ccc(CS(=O)(=O)Cc3ccc(C)cc3)o2)cc1	5%	nt	-18%[59 µM]	nt	-6%	-12%
COc1ccc(CCN=C(N)NS(=O)(=O)c2cc(F)ccc2OC)cc1	nt	13%	29%	nt	nt	nt
COc1ccc(S(=O)(=O)n2nc(-c3ccc(Cl)cc3)cc2N)cc1OC	-14%	-2%	14%	0	16µM*[quencher]	-12%
CN1/C(=C\C(=S)NC(=O)c2cccc(Br)c2)C(C)(C)c2ccccc21	7.1µM*	?	14µM*	1	9%	11%
COc1ccccc1NC(=O)C(C)Sc1nc(-c2ccccc2)cn1N (centres undefined)	nt	nt	12%[12.7 µM]	nt	nt	nt
Clc1ccc(/C=N/Nc2nc(Cl)nc3ccccc23)cc1	?	-8%	66%[12.7 µM]	0	?	8%
SMILES	Tau fibril ThT	Sfp PPTase inh	G9a inh	FBPA coupling cs	Tau fluor cs	Tau fibril FP
COC(=O)c1ccccc1NC(=O)c1ccc(COc2ccccc2)o1	-16%	?	12%[59 µM]	2	-23%	-6%
CCN(CC)CCN1C(=O)c2oc3ccccc3c(=O)c2C1c1ccc(F)cc1 (centres undefined)	-10%	-1%	-42%[12.7 µM]	3	-12%	-9%
COc1ccccc1CNC(=O)CCCc1nnc2n(CC(C)C)c(=O)c3sccc3n12	-7%	nt	24%[59 µM]	nt	-13%	-1%
CCOc1ccc(/C=C/C2=CC(C)(C)NC(=S)N2)cc1	?	-6%	40µM*	0	2%	7%
O=C(COC(=O)c1cccs1)Nc1cccc(Cl)c1	nt	nt	15%[59 µM]	nt	nt	nt
O=C(CCSc1ccccc1)NCCSCc1ccco1	-11%	50µM*	9%	-3	-10%	2%
Cc1ccc(NNC(=O)c2c(C)noc2C)cc1Cl	-12%	-10%	7.1µM*	0	-10%	-9%
COc1ccc(NC(=O)c2c(NCc3cccs3)sc3c2CCCCC3)c(OC)c1	25µM*	nt	8.9µM*	nt	?	?
CN(C)c1ccc(/C=N/n2c(COc3ccccc3)n[nH]c2=S)cc1	?	-18%	2.8µM*	5	-25%	5%
N#CCCN(C(=O)COC(=O)CCc1nc2ccccc2c(=O)[nH]1)c1ccccc1F	nt	nt	0%[12.7 µM]	nt	nt	nt
O=C(CCCc1nc(-c2ccccc2)no1)Nc1cc(C(F)(F)F)cc(C(F)(F)F)c1	2%	nt	38%[59 µM]	nt	?	?
CCOC(=O)c1c(CN(C)C)n(C)c2c(O)c(N=NC(N)=O)c3ccc(Br)cc3c12	nt	7%	-12%	-31*	nt	nt
Cc1cc[n+](-c2[nH]c(=O)sc2/C=N/N=C(\[O-])CCn2c3ccccc3c3ccccc32)cc1	28µM*	-12%	-46%	2	?	?
CCOc1c(C=C(C#N)C#N)c2ccccc2n1CC	?	50µM*	10µM*	-3	?	?
Cc1ccc(C(=O)c2oc3ccccc3c2NC(=O)c2cc(=O)c3ccccc3o2)cc1	1%	nt	-1%[59 µM]	nt	-10%	-3%
O=C(NCCC1=CCCCC1)c1ccc2c(c1)N(Cc1ccc(Cl)cc1)C(=O)c1ccccc1S2(=O)=O	4%	nt	-1%[59 µM]	nt	-20%	-15%
CSc1ccc(-c2sc(Nc3ccccc3)n[n+]2-c2ccc(F)cc2)cc1	nt	13%	50µM*	8	nt	nt
Cc1cc(N/N=C/c2ccc(O)c(C)c2O)nc(-c2ccccc2O)n1	?	-10%	14%[59 µM]	-1	7.9µM*[quencher]	?
Cn1c(=O)oc2cc(S(=O)(=O)NC(Cc3ccccc3)C(=O)Nc3ccc(F)cc3)ccc21 (centres undefined)	5%	nt	2%[59 µM]	nt	-20%	-12%
CCCCNC(=S)NCCN1CCCCC1	1%	56µM*	2µM*	0	0%	3%
CNC(=S)N(CCc1c(C)[nH]c2ccc(OC)cc12)Cc1ccco1	nt	12%	50µM*	0	nt	nt
COc1ccc(-c2coc3c(C)c4oc(=O)c(CCC(=O)O)c(C)c4cc23)cc1	nt	-15%	?	-8	nt	nt
